The list is not random: actives were taken first. Their share in the collection is about 3.4%.
Mcl1 Bid PPI – Mcl-1/Bid interaction inhibition | Q07820 | TR-FRET Mcl-1/Bid-Dy647 peptide binding, 1536-well | inhibition, % at 21.7 µM | 0.97% of 220,000 active | AID 1021;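 active = compounds that cut the binding signal by more than half at the single screening dose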;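 note: His-tagged Mcl-1 with europium anti-His antibody binding Bid BH3 peptide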
Target sequence (Q07820 whole entry, looked up): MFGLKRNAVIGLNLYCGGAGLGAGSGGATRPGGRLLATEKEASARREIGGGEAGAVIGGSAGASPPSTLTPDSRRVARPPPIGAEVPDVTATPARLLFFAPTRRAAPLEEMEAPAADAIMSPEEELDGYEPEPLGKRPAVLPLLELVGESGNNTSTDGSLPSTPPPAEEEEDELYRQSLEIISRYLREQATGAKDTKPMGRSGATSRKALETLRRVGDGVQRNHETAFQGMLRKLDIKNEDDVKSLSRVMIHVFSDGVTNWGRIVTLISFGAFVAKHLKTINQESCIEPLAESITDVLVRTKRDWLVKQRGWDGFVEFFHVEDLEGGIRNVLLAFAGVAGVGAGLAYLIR
Mcl1 Noxa PPI – disrupts binding of human Mcl-1 to Noxa peptide; TR-FRET Mcl-1/Noxa peptide binding, 2 h; inhibition, % at 21.7 µM; 1.5% of 220,000 active; AID 1022;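 active = compounds that cut the protein-peptide binding signal by more than 50% relative to plate controls in a single-dose test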;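 note: His-tagged Mcl-1 with rhodamine Noxa BH3 peptide and terbium anti-His antibody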
14-3-3 Bad inh – disrupts binding of bovine 14-3-3 zeta to phospho-Bad peptide | P63103 | TR-FRET 14-3-3zeta/Dy647-pBad peptide displacement, 1 h | inhibition, % at 21.7 µM | 0.71% of 220,000 active;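 active = inhibition above about 70%, limit read from the data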
Target sequence (P63103 whole entry, looked up): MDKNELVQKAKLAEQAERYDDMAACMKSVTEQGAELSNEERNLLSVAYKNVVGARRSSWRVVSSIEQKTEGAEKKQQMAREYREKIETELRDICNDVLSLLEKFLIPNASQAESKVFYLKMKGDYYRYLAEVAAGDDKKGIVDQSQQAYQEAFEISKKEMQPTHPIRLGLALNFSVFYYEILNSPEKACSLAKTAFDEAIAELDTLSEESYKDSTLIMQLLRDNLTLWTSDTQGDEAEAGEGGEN
Bim-Mcl-1 – human Bim-Mcl-1 interaction inhibition; Q07820; Bead-based flow cytometry, Bim peptide-Mcl-1 binding; inhibition, % at 10 µM; 0.1% of 190,000 active; AID 1009; in the data active = inhibition above about 40%
NCF1 inh – inhibitors of human p47phox binding; P14598; p47phox/p22phox peptide binding, fluorescence polarization, 2 h; inhibition, % at 24.7 µM; 0.53% of 220,000 active;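 active = inhibition above about 30%, limit read from the data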
Calpain2 inh – blocks pig calpain II enzyme activity. purified calpain II, fluorogenic peptide substrate, 30 min. inhibition, % at 16 µM. 0.37% of 220,000 active. AID 1236;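 active = inhibition above about 50%, limit read from the data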
Hits are given with their value; – = inactive; · = no result given; ! = not active in a repeat; [ ] = another dose, or the depositor's remark.

SMILES	Mcl1 Bid PPI	Mcl1 Noxa PPI	14-3-3 Bad inh	Bim-Mcl-1	NCF1 inh	Calpain2 inh
C=CC1CN2CCC1CC2c1[nH]c2ccccc2c1CCO (stereo not drawn)	–	–	–	–	–	–
O=Cc1c(C(=O)O)n(Cc2ccc(Cl)cc2)c2ccccc12	–	65	–	–	–	–
Cn1nc(-c2ccc(OCC(=O)N3CCN(Cc4ccccc4)CC3)cc2)c2ccccc2c1=O	–	–	–	–	–	–
CCCCN1C(=O)/C(=C/C=C/c2ccco2)C(=O)NC1=S	76	96	–	–	–	–
CCCc1c(C)nc(SCC(=O)C(C)(C)C)nc1OC(=O)N(C)C	–	–	–	·	–	–
CC1(C)CC(n2[nH]c(=O)c3c2NC(=O)CSC3c2ccc(F)cc2)CCO1 (stereo not drawn)	–	–	–	–	–	–
C[N+]1(C)C2CCC1CC(OC(=O)C(CO)c1ccccc1)C2 (stereo not drawn)	–	–	91	–	–	–
CCCCCc1nc2ccccc2c(=O)n1-c1ccccc1[N+](=O)[O-]	–	–	–	–	–	–
Cn1cccc1/C=C1/C(=O)NC(=S)N(Cc2ccc(F)cc2)C1=O	–	–	–	·	–	–
Fc1ccccc1N1CCN(Cc2ccc3c(c2)OCO3)CC1	–	–	77	–	–	–
CCN1CCN(Cc2nnnn2C(C)(C)C)CC1	–	–	75	–	–	–
O=c1[nH]c(=S)n(Cc2ccc(F)cc2)c(O)c1/C=N/N1CCCCCC1	–	–	–	–	–	–
N#Cc1c(/N=C/c2ccc(O)cc2O)sc2c1C1CCN2CC1	–	–	–	–	–	–
CN(CC1COc2ccccc2O1)c1nc(-c2cccnc2)nc2ccccc12 (stereo not drawn)	–	–	–	–	–	–
CC1(C)C2CC=C(CN3CCOCC3)C1C2 (stereo not drawn)	–	–	–	–	–	–
CCN1CCN(c2cc(N3CCCC3)c(F)cc2[N+](=O)[O-])CC1	–	65	–	–	–	–
CC1(C)COC(Nc2cccc(Cl)c2)=N1	–	–	–	–	–	–
CN[C@H]1C[C@H]2O[C@@](C)([C@H]1OC)n1c3ccccc3c3c4c(c5c6ccccc6n2c5c31)C(=O)NC4	–	62	–	–	–	–
Cc1ccc(N2C(=O)NC(=O)/C(=C/c3ccoc3)C2=O)cc1	–	77	75	·	–	–
COc1cccc(N2C(=O)NC(=O)/C(=C/c3ccc4c5c(cccc35)CC4)C2=O)c1	–	52	–	–	–	–
C=C1C2C[C@H](O)C(C)(C)[C@@]2(O)[C@H](O)C[C@]23C[C@@](C)(O)[C@H](CC[C@H]12)[C@H]3OC(C)=O (stereo partly drawn)	–	–	93[fluorescence artefact?]	–	–	–
O=C(c1ccc2c(c1)ncn2-c1ccc(F)cc1F)N1CCC2(CC1)OCCO2	–	–	–	–	43	–
Cc1ccc(N2C(=O)NC(=O)/C(=C\c3cnc(-c4ccccc4)nc3)C2=O)cc1	–	75	–	–	–	–
O=[N+]([O-])c1ccc(C2[C@H]3C(c4ccccc4)=NC4(CCCCC4)N23)cc1 (stereo partly drawn)	–	–	–	–	–	–
O=C1NC(=O)C(=Cc2ccc(SC3CCCCC3)o2)C(=O)N1	–	72	–	–	–	–
SMILES	Mcl1 Bid PPI	Mcl1 Noxa PPI	14-3-3 Bad inh	Bim-Mcl-1	NCF1 inh	Calpain2 inh
CSc1ncc(/C=C2/C(=O)NC(=O)N(c3ccc(C)cc3)C2=O)cn1	–	–	–	–	–	–
CN(C)c1ccc(C=C2C(=O)NC(=S)NC2=O)cc1[N+](=O)[O-]	–	65	–	–	–	–
CN(C)c1ccc(C=C2C(=O)NC(=O)NC2=O)cc1[N+](=O)[O-]	–	–	–	–	–	–
COC(=O)c1ccc(CN2CCN(Cc3ccccc3)CC2)cc1	–	–	76	–	–	–
O=C1NC(=O)C(=Cc2ccc(-c3ccccc3[N+](=O)[O-])o2)C(=O)N1	–	–	–	·	–	–
CN1CCN(c2cc(N3CCCC3)c([N+](=O)[O-])cc2F)CC1	–	–	–	–	–	–
CCC(C)(C)n1nnnc1CN1CCC(n2c(C)nc3cc(C(F)(F)F)ccc32)CC1	–	–	–	·	–	–
Nc1c(C(=O)NCCN2CCOCC2)c2nc3ccccc3nc2n1Cc1ccco1	–	76	–	–	–	–
CCOc1ccc(-n2c(-c3ccoc3)nc3ccccc3c2=O)cc1	96	–	–	–	–	–
O=C(Cc1ccccc1)OCCNC(=O)c1cccnc1	–	–	71	92	–	–
Fc1ccccc1N1CCN(Cc2c(F)cccc2F)CC1	–	–	–	–	–	–
CN1CCN(c2c(C#N)c(C(F)(F)F)nn2C)CC1	–	–	–	–	–	–
c1ccc(CC(NCc2ccco2)c2ccccc2)cc1 (stereo not drawn)	–	–	–	–	–	–
C=CCNC(=O)c1c(N)n(Cc2ccco2)c2nc3ccccc3nc12	–	57	–	–	–	–
COc1ccc(CN2CCN(c3ccccc3F)CC2)cc1O	81	–	–	–	–	–
C/C=C(\C)C(=O)OC1C(C)=C2C(C1OC(=O)CCCCC)C(C)(OC(C)=O)CC(OC(=O)CCC)C1(O)C2OC(=O)C1(C)O (stereo not drawn)	–	–	–	·	–	–
O=C(Cc1ccccc1)N1CCN(Cc2ccc([N+](=O)[O-])cc2)CC1	–	–	–	–	–	–
Cc1cc2c(C(C)C)c(O)c(O)c(C=O)c2c(O)c1-c1c(C)cc2c(C(C)C)c(O)c(O)c(C=O)c2c1O	100	118	82[fluorescence artefact?]	–	–	55!
Cn1c(O)c(C(c2ccccn2)c2c(O)n(C)c(=S)[nH]c2=O)c(=O)[nH]c1=S	–	–	77	–	–	–
C=CCn1c(O)c(C(C)=NCC2CCCO2)c(=O)[nH]c1=O (stereo not drawn)	78	–	–	·	–	–
CCCCn1c(O)c(C(=O)/C=C/c2c[nH]c3ccccc23)c(=O)[nH]c1=O	–	–	–	·	–	–
CCCCCc1nc2c(c(=O)c3ccccc3n2C)c(=O)n1C1CCCCCC1	54	–	–	–	–	–
Cc1ccc(N2C(=O)NC(=O)/C(=C/c3cnn(-c4ccc(C)cc4)c3)C2=O)cc1	–	–	–	–	–	–
COCCNC(=O)c1c(N)n(Cc2ccco2)c2nc3ccccc3nc12	–	–	–	–	–	–
CCOC(=O)C1SC2(C(F)(F)F)CC1(O)c1c(C)cc(C)nc1O2 (stereo not drawn)	–	–	–	–	–	–
Nc1c(C(=O)NCCc2ccccc2)c2nc3ccccc3nc2n1CCN1CCOCC1	77	–	76[fluorescence artefact?]	–	–	–
COc1ccc(CCNC(=O)c2c(N)n(CCN3CCOCC3)c3nc4ccccc4nc23)cc1	–	–	–	–	–	–
Cc1ccccc1-n1c(-c2ccoc2)nc2ccccc2c1=O	–	–	–	–	–	–
